Rows were chosen to be rich in hits. Some 11% of all compounds tested hit in one or more screens of this group.
Pf growth 96h – inhibits malaria parasite growth, 96 h; P. falciparum luciferase reporter growth, 96 h; Potency, µM (titrated, usually from 28.7 µM), inactives show top-dose activity change, negative = inhibition, actives largely listed as inhibitors; 320,000 compounds, 6.9% hits; further: on the % scale 0 is the no-effect control and ±100 the full control effect
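Compounds incubated with erythrocytes infected by luciferase-expressing P. falciparum (2% hematocrit, 0.05% parasitemia final) for 96 hours, 37 C in 5% CO2. Growth inhibition scored as decreased luciferase luminescence.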
Pf growth 48h – inhibits P. falciparum growth in the first generation, 48 h; Potency, µM (highest dose often 28.7 µM), for inactives: top-dose activity change, negative = inhibition, hits mostly inhibitors; P. falciparum luciferase growth in erythrocytes, 48 h; AID 504832; 310,000 compounds, 5.9% hits; further: on the % scale 0 is the no-effect control and ±100 the full control effect
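Erythrocytes infected with P. falciparum carrying an integrated firefly luciferase reporter (2% hematocrit, 0.1% parasitemia final) were exposed to compounds in RPMI 1640 with 0.5% Albumax at 37 C, 5% CO2. Growth inhibition was scored as reduced luminescence.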
NS1 inh – influenza NS1 inhibition. Potency, µM (top dose mostly 46.1 µM), for the others: top-dose activity, positive = more growth. 270,000 compounds, 0.4% hits. AID 2326; calls by dose curve; further: actives are rising curves; nearly all actives have a fitted effect of over 50% in size
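Growth recovery, yeast-based: influenza A NS1 expressed in S. cerevisiae causes slow growth, and suppressors are detected by OD600. The parent strain without NS1 is used as positive control.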
HCV inh – HCV inhibition; Potency, µM (top dose mostly 41.8 µM), without a hit: top-dose activity change, negative = inhibition, usual class: inhibitors; Huh7.5.1 HCVcc-Cre infection, luciferase reporter, 44 h; AID 651820; 340,000 compounds, 3.4% hits; further: on the % scale 0 is the no-effect control and ±100 the full control effect
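Compounds are dispensed onto cells plated 4 h earlier at 1,000 per well, with HCVcc-Cre virus (about 0.5 moi) added next. Following 44 h of culture, luminescent signal is measured for 15 sec after 15 min with substrate at room temperature.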
Vaccinia Venus – inhibitors of vaccinia virus (Venus reporter). Potency, µM (highest dose often 36.5 µM), inactives show at the top dose activity change, negative = inhibition, actives largely listed as inhibitors. 330,000 compounds, 0.46% hits. AID 720580. Vaccinia virus Venus reporter expression, fluorescence; calls by dose curve; tested in A549 cells; further: on the % scale 0 is the no-effect control and ±100 the full control effect; nearly all actives have a fitted effect of over 30% in size
Vaccinia mCherry – vaccinia inhibition (mCherry reporter); AID 720579; Vaccinia virus mCherry reporter infection, fluorescence; 310,000 compounds, 0.63% hits; Potency, µM (series often up to 36.5 µM), for inactives: top-dose activity change, negative = inhibition, actives largely listed as inhibitors; calls by dose curve; tested in A549 cells; further: on the % scale 0 is the no-effect control and ±100 the full control effect; nearly all actives have a fitted effect of over 35% in size
* hit, by the source's call; [ ] = dose if it differs, or a comment. Unless noted, the call rests on the fitted dose curve; in most records, active means well fitted inhibition curve with a large enough effect; inconclusive means small, poorly fitted or top-dose-only effect, or another doubt; inactive means no such curve, though single readings can be large or run the other way. Potency means the concentration at half of the fitted maximal effect.

Screening C=C1CCN([C@@H](C)C(=O)NCc2cc(OC)c(OC)c(OC)c2)S(=O)(=O)c2ccccc21 returned Pf growth 96h inconclusive, Pf growth 48h -5%, NS1 inh 8%, HCV inh inconclusive, Vaccinia Venus -25% and Vaccinia mCherry inactive.
For COc1ccc(N/N=C(\C=N\O)C(=O)c2ccc(OC)cc2)cc1 the results were Pf growth 96h 12%, NS1 inh -116%, HCV inh -16%, Vaccinia Venus inconclusive and Vaccinia mCherry -23%.
Screening C/C(=N\Nc1nc(N2CCOCC2)nc(N2CCOCC2)n1)c1cccc([N+](=O)[O-])c1 returned Pf growth 96h 9%, Pf growth 48h 10µM*, HCV inh inconclusive, Vaccinia Venus 2% and Vaccinia mCherry 0%.
For CCN(C[C@H]1N[C@@](C)(C(=O)OC)[C@H]2C(=O)N(C)C(=O)[C@@H]12)C(=O)Nc1ccc(F)cc1 the results were HCV inh -2%, Vaccinia Venus -9% and Vaccinia mCherry -13%.
Cc1noc(C)c1CN(C(=S)NC1CC2CCC1C2)c1ccccc1 (stereo not drawn) was read as Pf growth 96h -29%, Pf growth 48h 12µM*, HCV inh -35%, Vaccinia Venus -21% and Vaccinia mCherry -27%.
For CC(C)C(=O)Nc1cccc(COc2ccc(CN(Cc3ccccc3)C(=O)OC(C)(C)C)cc2)c1 the results were HCV inh 0.5µM*, Vaccinia Venus -26% and Vaccinia mCherry -6%.
Cc1cc(=O)nc2c3ccccc3n(C(C)C(=O)Nc3cc(F)ccc3F)n12 (stereo not drawn) was read as Pf growth 96h 10µM*, Pf growth 48h inconclusive, NS1 inh -4% and HCV inh -18%.
Screening COc1ccc(/C=N/NC(=O)CCc2n[nH]c(=O)[nH]c2=O)cc1O returned Pf growth 96h 4%, Pf growth 48h -23%, NS1 inh 5%, HCV inh 0%, Vaccinia Venus -14% and Vaccinia mCherry inactive.
Screening CCN(CCNC(=O)C1CCCN(Cc2nc(-c3ccc(OC)cc3)oc2C)C1)c1ccccc1 (stereo not drawn) returned Pf growth 96h -7%, Pf growth 48h 5.2µM*, NS1 inh -15% and HCV inh inconclusive.
Cc1c(C#N)c2ccccc2n1CC(=O)N1CCCC1 was read as Pf growth 96h 21%, Pf growth 48h inconclusive, NS1 inh 0%, HCV inh 6%, Vaccinia Venus -3% and Vaccinia mCherry -16%.
Screening O=C1NC(=Nc2ccc(F)cc2)SC1Cc1ccc(F)cc1 (stereo not drawn) returned Pf growth 96h 8.3µM*, Pf growth 48h 9.3µM*, NS1 inh 3%, HCV inh 4%, Vaccinia Venus -20% and Vaccinia mCherry inactive.
CCOc1ccc(Nc2nc(-c3cccnc3)cs2)cc1 was read as Pf growth 96h -4%, Pf growth 48h 48%, NS1 inh -5%, HCV inh 15%, Vaccinia Venus 0% and Vaccinia mCherry 0%.
Screening COc1ccc2cc1Oc1ccc(cc1)C[C@H]1c3c(cc4c(c3Oc3cc5c(cc3OC)CCN(C)[C@@H]5C2)OCO4)CCN1C returned Pf growth 96h 1.5µM*, Pf growth 48h 1.9µM*, NS1 inh -3%, HCV inh 14µM*, Vaccinia Venus -25% and Vaccinia mCherry -16%.
Cc1ccccc1OCCC(=O)N1CCN(S(=O)(=O)c2ccc(Br)cc2)CC1 was read as Pf growth 96h inconclusive, Pf growth 48h -19%, HCV inh 1%, Vaccinia Venus -28% and Vaccinia mCherry -10%.
For Cc1ccc(CSC(Nc2ccc(F)cc2)=C(C#N)C#N)cc1 the results were Pf growth 96h inconclusive, Pf growth 48h inconclusive, NS1 inh -6%, HCV inh 8.9µM*, Vaccinia Venus inconclusive and Vaccinia mCherry -13%.
Screening CCC(=O)N1c2ccccc2NC2=C(C(=O)CC(c3ccco3)C2)C1c1ccco1 (stereo not drawn) returned Pf growth 48h -16%, NS1 inh -32%, HCV inh 21% and Vaccinia Venus -28%.
Screening O=[N+]([O-])C(/C=C(\Cl)[N+](=O)[O-])=C(N1CCCCC1)N1CCCCC1 returned Pf growth 96h 1.2µM*, Pf growth 48h inconclusive, HCV inh -22%, Vaccinia Venus -5% and Vaccinia mCherry inactive.
For c1ccc2c(c1)CC1CNCc3cccc(c31)S2 (stereo not drawn) the results were Pf growth 96h 10µM*, Pf growth 48h inconclusive, NS1 inh -12%, HCV inh inconclusive, Vaccinia Venus -15% and Vaccinia mCherry inactive.
`C/C(=N\NC(=O)COc1ccc(C)cc1Br)c1cc([N+](=O)[O-])cs1` gave Pf growth 96h inconclusive, Pf growth 48h inconclusive, NS1 inh 1%, HCV inh 8.9µM*, Vaccinia Venus inconclusive and Vaccinia mCherry inconclusive.
Screening Cc1ccc(/C=C2/CNC/C(=C/c3ccc(C)cc3)C2=O)cc1 returned HCV inh 8.9µM*, Vaccinia Venus inconclusive and Vaccinia mCherry inconclusive.
For CN1CCN(CCNC(=O)c2ccc3nc(-c4ccc(F)cc4)c(-c4ccc(F)cc4)nc3c2)CC1 the results were Pf growth 96h inconclusive, Pf growth 48h 9.3µM*, NS1 inh 4%, HCV inh 2.2µM*, Vaccinia Venus inconclusive and Vaccinia mCherry -26%.
`Cc1cccc(NC(=O)CSc2cccc3cccnc23)c1C` gave Pf growth 96h inconclusive, Pf growth 48h 2%, NS1 inh -34%, HCV inh -9%, Vaccinia Venus -21% and Vaccinia mCherry -8%.
`c1ccc2c(c1)[nH]c1c(N3CCOCC3)ncnc12` gave Pf growth 96h 0%, Pf growth 48h inconclusive, NS1 inh -12%, HCV inh inconclusive, Vaccinia Venus -23% and Vaccinia mCherry inconclusive.
Screening Cc1ccc(NC(=O)CN(C)S(=O)(=O)c2cccc3nsnc23)cc1 returned Pf growth 96h 38%, Pf growth 48h -1%, NS1 inh 10%, HCV inh inconclusive and Vaccinia Venus inconclusive.
For Cc1nn(S(=O)(=O)c2cccs2)c(C)c1Sc1ccccc1 the results were Pf growth 96h inconclusive, Pf growth 48h -15% and NS1 inh -16%.
`N=c1c2c(ncn1Cc1ccco1)Oc1ccc3ccccc3c1C2c1ccccc1` (stereo not drawn) gave Pf growth 96h inconclusive, Pf growth 48h 10µM*, NS1 inh inconclusive, HCV inh inconclusive, Vaccinia Venus inconclusive and Vaccinia mCherry inconclusive.
For COc1cc2ccccc2c2cc([N+](=O)[O-])oc12 the results were NS1 inh -26%.
Screening CNc1nc(-c2ccccc2Cl)nc2ccccc12 returned Vaccinia Venus -2% and Vaccinia mCherry 1%.

Source: PubChem BioAssay (National Center for Advancing Translational Sciences (NCATS))
